Here are results for 1 molecule from the supplement of paper PMC11732987, “Enantioselective OTUD7B fragment discovery through chemoproteomics screening and high-throughput optimisation” (Communications Chemistry, 2025).

Structures are written as SMILES. Unmarked numbers belong to inactive results.

What all share (assay): log2 ratio of Biotin-Ahx-Ub-VS probe labelling (fragment/DMSO); higher = less target engagement (more negative = stronger competition), active = hit call of the paper (q ≤ 0.05, log2 ratio ≤ -1)
What all share (settings): compound concentration: 200 uM; treatment time: 3 h

The target in one assay is USP16 (UniProt Q9Y5T5). In short, it runs like this:
(§1)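 Labelled DUBs were enriched with NeutrAvidin, digested with LysC and trypsin, and run by diaPASEF LC-MS/MS. The labelling used Biotin-Ahx-Ub-VS at 0.5 µM final for 1 h on HEK293T lysate (495 µg per sample) previously treated in triplicate with fragment at 200 µM or vehicle for 3 h. Values are average log2 fragment/vehicle ratios by unpaired t-test on global-median-normalised Spectronaut quantities of proteins with ≥2 unique peptides.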

In another assay the target is T1, USP19 (UniProt O94966).
T1 sequence (whole entry): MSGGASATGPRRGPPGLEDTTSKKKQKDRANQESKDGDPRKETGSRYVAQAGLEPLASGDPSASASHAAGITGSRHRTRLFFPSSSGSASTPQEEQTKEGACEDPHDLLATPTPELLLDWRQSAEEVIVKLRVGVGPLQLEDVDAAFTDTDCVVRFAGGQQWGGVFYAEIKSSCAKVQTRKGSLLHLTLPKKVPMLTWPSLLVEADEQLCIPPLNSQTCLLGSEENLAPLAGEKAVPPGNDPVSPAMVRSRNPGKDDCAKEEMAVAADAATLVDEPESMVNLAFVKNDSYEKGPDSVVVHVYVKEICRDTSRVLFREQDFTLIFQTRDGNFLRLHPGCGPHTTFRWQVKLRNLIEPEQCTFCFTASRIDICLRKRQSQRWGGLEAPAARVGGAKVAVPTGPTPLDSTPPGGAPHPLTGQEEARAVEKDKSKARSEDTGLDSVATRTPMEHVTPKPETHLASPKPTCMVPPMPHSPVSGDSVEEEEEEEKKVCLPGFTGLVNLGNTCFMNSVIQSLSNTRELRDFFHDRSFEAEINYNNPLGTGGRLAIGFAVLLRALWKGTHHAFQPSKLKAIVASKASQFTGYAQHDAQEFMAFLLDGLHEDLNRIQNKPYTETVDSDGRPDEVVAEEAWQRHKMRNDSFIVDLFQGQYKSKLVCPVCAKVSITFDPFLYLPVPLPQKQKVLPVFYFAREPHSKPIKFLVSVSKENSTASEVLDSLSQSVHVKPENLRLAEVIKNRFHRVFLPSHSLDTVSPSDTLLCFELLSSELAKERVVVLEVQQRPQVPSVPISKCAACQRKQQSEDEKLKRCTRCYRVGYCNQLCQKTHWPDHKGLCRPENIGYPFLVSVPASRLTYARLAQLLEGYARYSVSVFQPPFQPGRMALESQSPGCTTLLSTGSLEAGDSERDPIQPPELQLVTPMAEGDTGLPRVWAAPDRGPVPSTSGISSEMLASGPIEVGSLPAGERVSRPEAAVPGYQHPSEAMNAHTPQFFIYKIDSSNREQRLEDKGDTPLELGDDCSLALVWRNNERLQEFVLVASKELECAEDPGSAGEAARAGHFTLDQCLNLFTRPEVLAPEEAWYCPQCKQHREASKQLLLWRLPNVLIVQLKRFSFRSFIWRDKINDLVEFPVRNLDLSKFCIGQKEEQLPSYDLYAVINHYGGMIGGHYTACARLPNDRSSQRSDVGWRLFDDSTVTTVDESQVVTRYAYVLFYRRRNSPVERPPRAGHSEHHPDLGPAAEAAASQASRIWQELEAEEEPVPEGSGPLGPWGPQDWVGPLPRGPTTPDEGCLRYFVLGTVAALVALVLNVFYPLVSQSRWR
In short, it runs like this:
as §1

The target of the next assay is USP24 (UniProt Q9UPU5). In short, it runs like this:
as §1

For a further assay, the target named is T2, USP25 (UniProt Q9UHP3).
T2 sequence (whole entry): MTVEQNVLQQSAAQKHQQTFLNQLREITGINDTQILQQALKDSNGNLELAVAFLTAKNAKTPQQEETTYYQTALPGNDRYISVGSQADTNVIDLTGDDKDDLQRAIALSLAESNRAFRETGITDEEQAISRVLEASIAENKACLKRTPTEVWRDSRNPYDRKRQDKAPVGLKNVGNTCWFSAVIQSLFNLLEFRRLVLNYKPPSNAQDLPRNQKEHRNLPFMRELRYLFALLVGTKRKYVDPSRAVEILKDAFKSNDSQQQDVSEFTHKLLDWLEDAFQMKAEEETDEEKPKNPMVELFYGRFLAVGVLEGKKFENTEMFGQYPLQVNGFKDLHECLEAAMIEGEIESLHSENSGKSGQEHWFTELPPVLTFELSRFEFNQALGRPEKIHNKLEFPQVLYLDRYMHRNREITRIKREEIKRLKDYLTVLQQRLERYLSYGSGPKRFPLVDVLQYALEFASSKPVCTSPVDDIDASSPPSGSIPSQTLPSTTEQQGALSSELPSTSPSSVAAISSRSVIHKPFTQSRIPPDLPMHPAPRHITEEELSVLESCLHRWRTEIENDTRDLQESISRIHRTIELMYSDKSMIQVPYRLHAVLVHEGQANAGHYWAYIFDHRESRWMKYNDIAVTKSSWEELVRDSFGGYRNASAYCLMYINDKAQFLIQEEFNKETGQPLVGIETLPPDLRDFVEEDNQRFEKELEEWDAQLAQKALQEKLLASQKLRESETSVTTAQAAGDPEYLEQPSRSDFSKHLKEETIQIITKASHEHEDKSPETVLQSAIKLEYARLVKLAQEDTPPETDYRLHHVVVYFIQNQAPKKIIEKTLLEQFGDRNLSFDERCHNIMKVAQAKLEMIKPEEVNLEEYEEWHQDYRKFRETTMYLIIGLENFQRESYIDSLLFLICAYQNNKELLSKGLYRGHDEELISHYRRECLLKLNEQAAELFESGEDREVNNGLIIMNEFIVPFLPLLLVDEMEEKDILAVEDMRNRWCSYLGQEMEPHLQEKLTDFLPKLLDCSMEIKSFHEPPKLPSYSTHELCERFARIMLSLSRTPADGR
A digest of the protocol:
as §1

A further assay deals with T3, USP28 (UniProt Q96RU2).
T3 sequence (whole entry): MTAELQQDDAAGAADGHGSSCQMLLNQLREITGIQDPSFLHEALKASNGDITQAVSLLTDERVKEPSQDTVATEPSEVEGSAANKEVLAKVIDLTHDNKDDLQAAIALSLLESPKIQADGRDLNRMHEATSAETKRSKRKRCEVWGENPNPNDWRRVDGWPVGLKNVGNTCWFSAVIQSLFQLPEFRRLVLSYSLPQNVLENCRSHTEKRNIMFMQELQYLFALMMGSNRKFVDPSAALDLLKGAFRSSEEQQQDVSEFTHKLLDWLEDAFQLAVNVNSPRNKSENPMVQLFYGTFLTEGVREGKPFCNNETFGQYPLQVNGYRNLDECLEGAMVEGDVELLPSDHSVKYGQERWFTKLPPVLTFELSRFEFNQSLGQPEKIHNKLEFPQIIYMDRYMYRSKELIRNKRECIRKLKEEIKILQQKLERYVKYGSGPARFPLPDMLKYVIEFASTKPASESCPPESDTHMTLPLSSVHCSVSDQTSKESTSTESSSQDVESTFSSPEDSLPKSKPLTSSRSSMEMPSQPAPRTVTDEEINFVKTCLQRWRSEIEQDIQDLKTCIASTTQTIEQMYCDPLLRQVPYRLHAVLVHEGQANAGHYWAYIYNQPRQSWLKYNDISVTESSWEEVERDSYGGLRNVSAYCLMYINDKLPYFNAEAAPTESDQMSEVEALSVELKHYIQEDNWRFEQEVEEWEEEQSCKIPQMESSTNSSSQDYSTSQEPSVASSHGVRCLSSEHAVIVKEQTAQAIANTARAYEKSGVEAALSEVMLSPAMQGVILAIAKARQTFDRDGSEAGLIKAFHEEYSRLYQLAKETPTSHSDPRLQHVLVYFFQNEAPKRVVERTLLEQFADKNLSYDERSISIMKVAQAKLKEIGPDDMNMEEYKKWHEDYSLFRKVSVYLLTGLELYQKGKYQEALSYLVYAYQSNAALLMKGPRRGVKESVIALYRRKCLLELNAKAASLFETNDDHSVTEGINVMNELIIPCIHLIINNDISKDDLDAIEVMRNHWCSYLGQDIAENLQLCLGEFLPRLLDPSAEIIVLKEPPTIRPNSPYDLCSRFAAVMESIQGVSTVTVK
In short, it runs like this:
as §1

USP16, sequence (Q9Y5T5 whole entry, looked up, the tested form may be a part): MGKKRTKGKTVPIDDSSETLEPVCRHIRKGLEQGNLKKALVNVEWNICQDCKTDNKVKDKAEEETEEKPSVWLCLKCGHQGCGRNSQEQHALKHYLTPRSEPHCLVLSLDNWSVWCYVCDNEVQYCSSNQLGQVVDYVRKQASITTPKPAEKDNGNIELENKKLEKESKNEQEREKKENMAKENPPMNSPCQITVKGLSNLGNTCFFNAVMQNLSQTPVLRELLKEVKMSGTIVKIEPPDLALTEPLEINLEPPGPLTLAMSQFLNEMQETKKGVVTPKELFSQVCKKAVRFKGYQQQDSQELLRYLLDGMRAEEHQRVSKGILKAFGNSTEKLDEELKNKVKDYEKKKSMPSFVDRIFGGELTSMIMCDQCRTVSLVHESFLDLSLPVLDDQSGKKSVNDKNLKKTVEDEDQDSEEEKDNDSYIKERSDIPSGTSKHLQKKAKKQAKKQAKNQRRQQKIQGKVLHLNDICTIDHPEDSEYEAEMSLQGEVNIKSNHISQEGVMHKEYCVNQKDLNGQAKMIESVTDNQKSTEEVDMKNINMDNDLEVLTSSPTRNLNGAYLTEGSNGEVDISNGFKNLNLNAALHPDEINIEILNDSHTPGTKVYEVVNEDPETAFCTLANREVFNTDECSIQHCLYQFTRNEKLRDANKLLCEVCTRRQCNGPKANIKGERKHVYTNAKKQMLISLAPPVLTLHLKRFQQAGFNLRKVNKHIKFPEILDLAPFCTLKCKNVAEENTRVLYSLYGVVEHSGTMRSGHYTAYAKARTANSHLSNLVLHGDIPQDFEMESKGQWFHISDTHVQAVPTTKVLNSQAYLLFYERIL
USP24, sequence (Q9UPU5 whole entry): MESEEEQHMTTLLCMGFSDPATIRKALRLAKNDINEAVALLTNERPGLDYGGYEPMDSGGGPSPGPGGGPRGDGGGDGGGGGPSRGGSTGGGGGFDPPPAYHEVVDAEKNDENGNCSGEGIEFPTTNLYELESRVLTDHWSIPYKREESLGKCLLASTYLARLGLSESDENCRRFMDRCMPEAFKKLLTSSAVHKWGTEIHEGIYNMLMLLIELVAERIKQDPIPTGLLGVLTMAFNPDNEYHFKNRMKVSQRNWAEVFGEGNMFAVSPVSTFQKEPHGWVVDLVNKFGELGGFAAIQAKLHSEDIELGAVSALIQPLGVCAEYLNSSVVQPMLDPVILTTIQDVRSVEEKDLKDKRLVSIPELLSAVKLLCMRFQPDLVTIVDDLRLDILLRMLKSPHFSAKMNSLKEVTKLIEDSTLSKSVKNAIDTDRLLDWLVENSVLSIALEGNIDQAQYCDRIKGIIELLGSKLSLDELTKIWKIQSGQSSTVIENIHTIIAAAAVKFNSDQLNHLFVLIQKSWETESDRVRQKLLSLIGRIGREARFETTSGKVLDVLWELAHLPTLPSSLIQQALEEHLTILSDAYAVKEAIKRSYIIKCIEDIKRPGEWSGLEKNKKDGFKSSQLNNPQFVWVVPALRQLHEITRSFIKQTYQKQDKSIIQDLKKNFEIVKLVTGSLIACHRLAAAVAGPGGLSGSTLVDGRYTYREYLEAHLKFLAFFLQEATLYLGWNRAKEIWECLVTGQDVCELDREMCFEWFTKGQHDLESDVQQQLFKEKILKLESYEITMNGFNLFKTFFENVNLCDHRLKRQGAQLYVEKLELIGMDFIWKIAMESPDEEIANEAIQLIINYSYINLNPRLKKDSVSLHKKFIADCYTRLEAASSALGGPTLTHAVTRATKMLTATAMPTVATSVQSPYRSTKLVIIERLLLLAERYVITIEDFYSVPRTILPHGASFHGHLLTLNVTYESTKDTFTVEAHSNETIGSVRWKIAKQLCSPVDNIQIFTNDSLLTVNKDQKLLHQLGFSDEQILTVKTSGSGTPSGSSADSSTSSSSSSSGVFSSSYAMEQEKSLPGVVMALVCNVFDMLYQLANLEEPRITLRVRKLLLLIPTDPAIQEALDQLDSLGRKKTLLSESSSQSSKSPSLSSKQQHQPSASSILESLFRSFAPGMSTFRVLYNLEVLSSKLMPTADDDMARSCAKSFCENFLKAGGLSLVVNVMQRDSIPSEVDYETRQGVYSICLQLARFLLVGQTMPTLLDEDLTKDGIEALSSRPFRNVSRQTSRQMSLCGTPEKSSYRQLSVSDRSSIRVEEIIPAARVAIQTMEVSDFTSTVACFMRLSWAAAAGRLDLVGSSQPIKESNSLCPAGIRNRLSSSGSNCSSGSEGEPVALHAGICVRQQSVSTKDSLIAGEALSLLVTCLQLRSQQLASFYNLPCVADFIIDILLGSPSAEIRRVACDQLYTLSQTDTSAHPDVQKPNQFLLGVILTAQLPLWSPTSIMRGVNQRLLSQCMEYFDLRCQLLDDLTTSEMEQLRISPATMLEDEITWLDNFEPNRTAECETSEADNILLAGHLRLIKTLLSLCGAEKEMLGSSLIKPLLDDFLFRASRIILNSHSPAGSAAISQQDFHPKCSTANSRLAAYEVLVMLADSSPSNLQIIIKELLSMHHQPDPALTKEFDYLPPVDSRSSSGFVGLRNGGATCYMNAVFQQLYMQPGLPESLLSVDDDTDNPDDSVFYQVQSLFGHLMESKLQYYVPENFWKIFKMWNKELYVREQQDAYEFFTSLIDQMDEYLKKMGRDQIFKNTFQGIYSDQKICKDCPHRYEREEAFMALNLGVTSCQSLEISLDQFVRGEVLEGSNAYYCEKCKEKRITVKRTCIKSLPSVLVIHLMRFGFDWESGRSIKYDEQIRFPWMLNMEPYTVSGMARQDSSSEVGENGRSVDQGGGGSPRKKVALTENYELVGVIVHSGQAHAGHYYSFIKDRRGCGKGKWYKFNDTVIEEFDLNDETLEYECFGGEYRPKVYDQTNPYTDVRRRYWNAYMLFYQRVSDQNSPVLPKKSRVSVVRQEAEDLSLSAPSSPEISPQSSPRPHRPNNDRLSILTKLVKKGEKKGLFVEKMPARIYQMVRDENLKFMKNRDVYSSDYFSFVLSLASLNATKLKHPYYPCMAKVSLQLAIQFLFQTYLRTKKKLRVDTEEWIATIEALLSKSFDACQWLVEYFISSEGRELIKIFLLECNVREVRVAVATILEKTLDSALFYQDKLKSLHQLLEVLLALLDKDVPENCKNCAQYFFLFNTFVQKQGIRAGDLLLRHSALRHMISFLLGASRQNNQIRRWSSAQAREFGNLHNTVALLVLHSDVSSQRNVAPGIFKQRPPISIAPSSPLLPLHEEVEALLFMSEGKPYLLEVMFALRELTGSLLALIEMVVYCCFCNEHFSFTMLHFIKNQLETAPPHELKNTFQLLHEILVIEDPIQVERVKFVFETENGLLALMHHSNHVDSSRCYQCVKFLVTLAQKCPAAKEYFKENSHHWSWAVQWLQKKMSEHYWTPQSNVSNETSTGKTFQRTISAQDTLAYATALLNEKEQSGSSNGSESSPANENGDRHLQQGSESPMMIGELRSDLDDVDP

For the molecule `O=C(CCl)Nc1nc(-c2cccs2)cs1`, the “log2 ratio of Biotin-Ahx-Ub-VS probe labelling” value with USP16 was -0.00927; with USP19 it was -0.517; in the assay with USP24 it was -1.48 (active); with USP25 it was -0.387; with USP28 it was -0.678.
